Results on 40 compounds are retold here after PubChem BioAssay (NCI).

Each structure is given as a SMILES string. This is part of a sample that, as a whole, favours compounds with a hit. Of some 83,000 tested, about 20% had one in any assay.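 96-well plates, one dose, 48 hours. Percent growth reported; active if below 10.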 Calls of active or inactive are those of the source.

The assay has as its system TK-10 renal. The assay can be described thus: NCI-60 one-dose screen, 48 h (100 = growth as untreated, 0 = no growth, -100 = all killed). The settings on record: 10 µM unless noted. On the procedure:
Growth inhibition of the TK-10 human tumor cell line is measured as a screen for anti-cancer activity. Cells are grown in 96 well plates and exposed to the test compound for 48 hours. Compounds are tested at a single concentration, which is 10^-5 M for most compounds. The reported endpoint is percent growth (GI% or GIPRCNT), where numbers from 0 - 100% represent growth inhibition, and numbers from -100% - 0 represent cell death. For example, a value of 40 represents 60% growth inhibition. A value of 0 means no net growth occurred over the course of the experiment. A value of -40 indicates 40% of cells at the beginning of the experiment died by the end of the experiment. A value of -100 means all cells are dead at the end of the experiment.
NCI-60 Human Tumor Cell Lines Screen was performed using the standard one-dose NCI protocol, which is described in more detail at https://dtp.cancer.gov/discovery_development/nci-60/default.htm.
Compounds with GIPRCNT values below 10 were considered active. Activity score was based on GIPRCNT using the following formula: […]
Score is 0 for GIPRCNT values of 100 or above, 50 for GIPRCNT values of 0, and 100 for GIPRCNT values of -100.
Regarding `Cc1c(Cl)cccc1NC(=O)c1sc2nc3c(cc2c1N)CCCCCC3`, the growth was 44.9% (inactive).
`COc1ccc(-c2nc(C#N)c(NCC(c3ccco3)N3CCCC3)o2)cc1` (stereo not given): the growth is 82.1% (inactive).
With `CCO/C=N/S(=O)(=O)c1cc2c(cc1Cl)NC=NS2(=O)=O` the figure was 101% (inactive).
With `Cc1ccc(CS/C(=C\c2ccc([N+](=O)[O-])cc2)C(=O)c2ccc(F)cc2)cc1` the figure was 91.7% (inactive); with `CCOc1ccccc1C(=O)/C=C/c1cc2ccccc2[nH]c1=O`, 15% (inactive).
Under `O=C(Nc1ccc(N=Cc2ccccc2O)cc1)NC1C=c2ccccc2=CC1` (stereo not given) stands 111% (inactive); under `NC(N)=NC(N)=Nc1cc2ccccc2c2ccccc12`, 20.8% (inactive).
Take `CC(/C=C/c1ccccc1)=N/NC(=O)c1ccncc1`: the growth is 105% (inactive).
With `C=C(C)[C@@H]1CC[C@]2(C(=O)OCCOCCOCC[P+](c3ccccc3)(c3ccccc3)c3ccccc3)CC[C@]3(C)[C@H](CC[C@@H]4[C@@]5(C)CC[C@H](C)C(C)(C)[C@@H]5CC[C@]43C)[C@@H]12` the figure was -88.6% (active).
With `O=C1C(=O)c2c(nc3ccc(C(F)(F)F)cn23)-c2ccccc21` the figure was -97.3% (active).
With `Nc1c(C(=O)Nc2cccc3ccccc23)sc2nc3c(cc12)CCCCCC3` the figure was 55.3% (inactive); with `N#CCNc1ccc(C(=O)O)cc1`, 97.4% (inactive).
For `Nn1c(SCC(=O)Nc2ccc(Cl)cc2)nnc1-c1cc(F)c(Cl)cc1Cl`, the growth was 97.6% (inactive).
As to `COC(=O)/C=C1\SC(=Nc2cccc(OC)c2)N(CCc2c[nH]c3ccccc23)C1=O`, the growth was 89.3% (inactive).
As to `COc1ccc2nc3nc4ccc[nH]c4cc3c2c1`, the growth is 82.2% (inactive).
With `Nc1c(C(=O)c2ccccc2)sc2nc(-c3cc4ccccc4o3)cc(-c3ccc(Cl)cc3)c12` the figure was 137% (inactive).
As to `CCOCc1nc2ccccc2c(=O)[nH]1`, the growth was 102% (inactive).
Turning to `COC(=O)c1oc2c(C(=O)/C=C/c3ccc(OC)cc3)c(OCCCN3CCCCC3)ccc2c1C`, the growth was 35.2% (inactive).
Under `CCCCOc1nc2ccc(C)cc2cc1/C=C/C(=O)/C=C/c1ccc2c(c1)OCO2` stands 113% (inactive); under `Cc1nn(-c2ccc(-c3ccc(OC(F)(F)F)cc3)cc2)c2nc(-c3ccccc3)nc(N)c12`, 89.7% (inactive); under `COc1ccc2nc3c(n2c1)C(=O)C(=O)c1ccccc1-3`, 48.4% (inactive).
With `COc1c(O)cc2oc3cc(O[C@@H]4OC(C)[C@@H](O)[C@H](O)C4O)c(CC=C(C)C)c(O)c3c(=O)c2c1CC=C(C)C` (stereo not given in full) the figure was 92.6% (inactive); with `COc1cc(C2=NNC(c3ccc(N(C)C)cc3)C2)cc(OC)c1OC` (stereo not given), 59.2% (inactive); with `CC(C)(C)c1nn(-c2ccccc2)c2c1COCN2Cc1ccc(Cl)cc1`, 117% (inactive).
With `O=C1C(Cl)=C(NCCCN(CCCNC2=C(Cl)C(=O)c3ccccc3C2=O)C2=C(Cl)C(=O)c3ccccc3C2=O)C(=O)c2ccccc21` the figure was 146% (inactive).
On to `C#CCN(CCCOc1ccc(Cl)cc1Cl)CCCSC(=O)CCCCCN1/C(=C\C=C2/CCCC(/C=C/C3=[N+](CCCCCC(=O)[O-])c4ccccc4C3(C)C)=C2Cl)C(C)(C)c2ccccc21`, for which the growth was 50.3% (inactive).
Under `CCCCCCCCCCCCCC1=NCC[N+]1(CCO)Cc1ccccc1` (stereo not given) stands -85.4% (active).
With `CN1CCN(CC#CCOC(=O)CNC(=O)[C@]23CCC(C)(C)C[C@H]2C2=CC[C@@H]4[C@@]5(C)CC[C@H](O)C(C)(C)[C@@H]5CC[C@@]4(C)[C@]2(C)CC3)CC1` the figure was 109% (inactive).
Under `Nc1c(C(=O)Nc2cccc3ccccc23)sc2nc3c(cc12)CCCCC3` stands 62.8% (inactive).
As for `COc1ccc([C@H]2[C@@H](F)C(=O)N2c2cc(OC)c(OC)c(OC)c2)cc1F`, the growth is 64.4% (inactive).
Take `CCCNc1nc(C)[nH]c(=O)c1S`: the growth was 135% (inactive).
With `COc1ccc(C2CC(c3ccc(OC)cc3O)=NN2c2ccc(S(N)(=O)=O)cc2)cc1` (stereo not given) the figure was 43.9% (inactive).
Turning to `N#CC(C#N)=C1NC(c2ccccc2)=C(c2ccccc2)C(c2ccccc2Cl)=C1C#N`, the growth was 80.7% (inactive).
As for `CC(C)(C)c1nc2c(s1)c1nc(N)ncc1c1ccc(NS(=O)(=O)c3c(F)cccc3F)c(F)c12`, the growth was 64.4% (inactive).
Consider `COCCOCCOCc1n(Cc2ccc3ccccc3n2)c2ccccc2[n+]1Cc1ccc2ccccc2n1`, for which the growth was 37.6% (inactive).
Under `COC(=O)/C=C/c1cc(OC)c2c(c1)[C@@H](C(=O)OC)[C@H](c1ccc(OC)c(OC)c1)O2` stands 64.1% (inactive); under `Cc1nccc2c3ccc(OCc4cn(-c5ccc(Br)cc5)nn4)cc3n(CC(C)C)c12`, 41.1% (inactive).
With `Cc1ccc(-c2nc(C#N)c(S(=O)(=O)N(C)CCO)o2)cc1` the figure was 116% (inactive); with `COc1ccc(Sc2[nH]c(C(C)=O)c3ccccc23)cc1`, 58.9% (inactive).
With `COc1cc(/C=C/C(=O)/C=C/c2cc3ccc(Cl)cc3[nH]c2=O)ccc1O` the figure was 98% (inactive).
